# Source: PubChem BioAssay (several laboratories)
# Jurkat NFkB inh: lowers PMA/ionomycin-induced NF-kB signal in Jurkat cells; PMA/ionomycin-induced NF-kB luciferase reporter, luminescence; hit rate 0.53% among 330,000; inhibition, % at 4 µM; in the data active = inhibition above about 50%
# Gli-Sufu antag: Gli-Sufu pathway antagonism | Sufu-KO-LIGHT fibroblasts, Gli luciferase reporter luminescence | inhibition, % at 5 µM | hit rate 0.74% among 340,000;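 active = inhibition above about 55%, limit read from the data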;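 note: 0% = DMSO-treated cells and 100% = wells with medium but no cells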
# Beta cell apopt: blocks beta cell apoptosis; hit rate 0.8% among 300,000; INS-1E cytokine-induced death, ATP luminescence, 48 h; percent of positive-control rescue, neutral wells zero; protection from apoptosis, % (test concentration not listed);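 active = Every replicate reaches about 75%, or at least half do and their mean reaches it too, limit read from the data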;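 note: 0% = cytokine-treated negative control wells and 100% = positive control rescue; higher means more ATP so stronger rescue from cytokine killing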
# Mdm2-MdmX inh: inhibitors of human Mdm2/MdmX interaction | hit rate 3% among 330,000 | O15151+Q00987 | SaOS-2 split-luciferase Mdm2/MdmX complementation, luminescence | inhibition, % at 8 µM;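 active = inhibition of at least 50% at 8 µM in the primary screen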
# Target sequence (O15151 whole entry, looked up): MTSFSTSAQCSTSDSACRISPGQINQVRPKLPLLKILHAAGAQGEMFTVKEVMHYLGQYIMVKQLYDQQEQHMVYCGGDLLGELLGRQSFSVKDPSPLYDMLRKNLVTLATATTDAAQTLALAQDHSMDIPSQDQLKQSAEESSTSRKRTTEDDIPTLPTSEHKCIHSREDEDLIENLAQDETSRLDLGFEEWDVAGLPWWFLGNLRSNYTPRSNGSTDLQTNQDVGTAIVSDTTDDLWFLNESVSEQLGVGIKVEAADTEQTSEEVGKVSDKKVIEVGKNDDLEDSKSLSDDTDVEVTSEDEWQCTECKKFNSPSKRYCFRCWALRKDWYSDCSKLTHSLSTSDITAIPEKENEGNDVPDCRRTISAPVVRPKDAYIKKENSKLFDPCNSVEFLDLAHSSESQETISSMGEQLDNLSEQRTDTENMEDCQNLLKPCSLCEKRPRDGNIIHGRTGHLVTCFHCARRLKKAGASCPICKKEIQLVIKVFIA
# Target sequence (Q00987 whole entry, looked up): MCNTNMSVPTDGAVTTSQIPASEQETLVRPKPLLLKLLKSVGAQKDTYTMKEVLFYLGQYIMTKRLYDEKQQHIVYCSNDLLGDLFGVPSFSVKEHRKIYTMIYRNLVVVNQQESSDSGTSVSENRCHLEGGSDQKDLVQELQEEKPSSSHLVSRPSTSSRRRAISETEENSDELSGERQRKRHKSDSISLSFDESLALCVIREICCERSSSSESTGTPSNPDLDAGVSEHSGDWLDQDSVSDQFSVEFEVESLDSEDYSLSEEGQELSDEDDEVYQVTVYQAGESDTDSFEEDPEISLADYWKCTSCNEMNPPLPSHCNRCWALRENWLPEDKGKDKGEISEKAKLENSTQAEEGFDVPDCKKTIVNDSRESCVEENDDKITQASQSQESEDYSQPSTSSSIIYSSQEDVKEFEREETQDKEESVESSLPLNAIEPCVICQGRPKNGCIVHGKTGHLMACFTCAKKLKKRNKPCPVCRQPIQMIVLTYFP
# 697 NFkB inh: lowers PMA/ionomycin-induced NF-kB signal in 697 B cells; 697 B-cell NF-kB luciferase reporter, 16 h; inhibition, % at 4 µM; hit rate 0.33% among 330,000; AID 435022; in the data active = inhibition above about 35%
# Mdm2 MdmX conf: confirmation of human Mdm2/MdmX interaction inhibitors; Mdm2-MdmX binding, luminescent assay; AID 489028; hit rate 55% among 10,000; inhibition, % at 8 µM; shares compounds with Mdm2-MdmX inh; in the data active = inhibition above about 40%
# FLuc counter: inhibits full-length luciferase, flagging false Mdm2/MdmX hits | shares compounds with Mdm2-MdmX inh | SaOS-2 full-length luciferase counterscreen, luminescence | inhibition, % at 8 µM | hit rate 77% among 6,200;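 active = mean inhibition at 8 µM reaching about 37%, which flags the compound as non-specific, limit read from the data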;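 note: p53-null SaOS-2 cells with luciferase driven by a doxycycline-inducible promoter; compound on cells about two nights before reading with doxycycline added after day one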
# * marks the source's active call; other numbers are inactive results; . = not tested or not shown. The list is not random: actives were taken first. Their share in the collection is about 4%.
SMILES,Jurkat NFkB inh,Gli-Sufu antag,Beta cell apopt,Mdm2-MdmX inh,697 NFkB inh,Mdm2 MdmX conf,others
CCCCOc1ccccc1-c1ccccc1CN1[C@@H](C(C)C)COCCS1(=O)=O,.,12,.,28,9,.,
O=C(CCC1COc2ccccc2O1)Nc1ccc(Cl)cn1 (centres undefined),4,-10,-8,67*,-19,45*,FLuc counter=84*
CCN=c1scc(-c2ccc(F)cc2)n1/N=C/c1ccccn1,-92,-13,7,-175,-167,.,
O=C(NC(NC(=S)Nc1ccc(Cl)c(Cl)c1)C(Cl)(Cl)Cl)c1ccco1 (centres undefined),17,16,10,59*,9,40,FLuc counter=74*
COc1ccc(-c2ccc(C#N)c(SCC(=O)Nc3sc4c(c3C#N)CCC4)n2)cc1OC,-15,11,58,97*,-49,63*,FLuc counter=102*
O=Cc1c[nH]c2cccc(OCc3ccccc3)c12,-20,-35,.,57*,-21,53*,FLuc counter=64*
CCOC(=O)c1ncn2c1[C@@H]1CCNC1C(=O)c1cc(OC)ccc1-2 (some centres undefined),5,-18,-5,10,16,.,
Cc1nnc(N2CCC(C(=O)N3CCCCCC3)CC2)c2nn(-c3ccc(Cl)cc3)c(C)c12,42,36,4,60*,18,33,FLuc counter=83*
O=c1oc(-c2ccccc2F)nc2scc(-c3ccccc3)c12,-59,18,9,53*,-228,50*,FLuc counter=171*
O=C(CNC(=O)c1ccccc1Br)N/N=C/c1cc(Br)ccc1O,20,-8,43,36,-7,.,
O=C1C(O)CCN1C1CCCCC1 (centres undefined),.,6,.,.,.,.,
CN1CCN(NC(=O)c2ccc(F)cc2)CC1,3,24,-7,18,-7,.,
NC(=S)NNC(=O)[C@@H]1CCCC[C@@H]1C(=O)O,4,-8,6,6,-27,.,
C/C(=N\Nc1nc2ccccc2s1)c1ccc2c(c1)OCO2,-64,-34,3,-133,-48,.,
CC(=O)OCC1OC(COC(C)=O)(c2ccc(C)cc2)C(OC(C)=O)C1OC(C)=O (centres undefined),.,7,.,.,.,.,
Cc1cc2c(cc1C)C(c1ccccc1Br)CC(=O)N2 (centres undefined),17,6,-2,17,4,.,
COc1ccc(-c2oc3ncn(CCN4CCOCC4)c(=N)c3c2-c2ccc(OC)cc2)cc1,-10,15,48,57*,-29,38,FLuc counter=49*
NNc1nc2c(-c3cccc(C(F)(F)F)c3)nnn2c2ccccc12,-53,-5,26,56*,-56,22,
CC(C)C[C@@]12C(=O)N(c3cccc(F)c3)C(=O)N1[C@H](c1ccc(Br)cc1)[C@@H]1C(=O)N(C(C)(C)C)C(=O)[C@@H]12,-3,2,4,28,5,.,
CCOC(=O)c1ccc(NC(=O)c2nc[nH]c2C(=O)N[C@@H](C)C(=O)OC(C)(C)C)cc1,1,-5,3,4,8,.,
Cc1ccc(/C=C2/SC(=S)N(CCC(=O)N3CCOCC3)C2=O)cc1,6,-6,-19,22,-5,.,
Cc1ccc(NC(=O)CSc2nc3ccc(Nc4nc(N5CCOCC5)nc(N5CCOCC5)n4)cc3s2)cc1,1,14,41,95*,-16,41*,FLuc counter=26
Cc1ccc(C)c(N2CCN(C(=O)c3ccc(Cn4c(=O)[nH]c5ccccc5c4=O)cc3)CC2)c1,15,5,8,91*,-4,52*,FLuc counter=47*
COc1cc([C@H]2c3[nH]c4ccccc4c3C[C@H]3C(=O)N4[C@@H](c5cc(OC)c(OC)c(OC)c5)c5[nH]c6ccccc6c5C[C@H]4C(=O)N23)cc(OC)c1OC,3,6,13,79*,9,29,
CC(C(=O)NN=C(c1ccccc1)c1ccccc1)N1CCOCC1 (centres undefined),2,-3,2,9,7,.,
SMILES,Jurkat NFkB inh,Gli-Sufu antag,Beta cell apopt,Mdm2-MdmX inh,697 NFkB inh,Mdm2 MdmX conf,others
CN(C)CCNC(=O)/C=C/c1cn(-c2ccccc2)nc1-c1cc2ccccc2oc1=O,-7,-2,7,28,-20,.,
O=C(NNC1=C(C(=O)C(F)(F)F)CCC1)c1ccccc1O,0,-2,16,50,-20,39,
O=C(NNC(=O)c1cccc(O)c1)Nc1ccc([N+](=O)[O-])cc1,-28,-2,1,5,17,.,
Cc1ccc(-c2nc3ncccc3o2)cc1NC(=O)Cc1ccc(Cl)cc1,-11,-5,6,93*,-11,26,
Cc1ccc(Sc2c(CO)c(-c3ccccc3)nn2C)cc1,39,41,34,51*,-52,47*,FLuc counter=92*
O=C(Cc1ccc(NC(=O)C2CCN(C(=O)C3CCC3)CC2)cc1)Nc1cccc(C(=O)N2CCCCC2)c1,.,7,.,.,.,.,
Cc1ccc(-c2nnn(CC(=O)N(CC(=O)NC3CCCC3)c3ccc(F)c(Cl)c3)n2)o1,3,0,9,60*,10,15,
O=C(O)CCC(=O)NNc1nc2ccccc2nc1-c1ccccc1,3,11,-3,-8,-5,.,
CSc1nnc(NC(=O)c2nc(S(=O)(=O)Cc3cccc(C)c3)ncc2Cl)s1,-1,16,-29,100*,-107,92*,FLuc counter=50*
CCCCCCc1cc2cc(-c3nnc(-c4ccccc4O)o3)c(=O)oc2cc1O,9,24,106*,73*,19,91*,FLuc counter=22
Cc1ccc(NC(=O)Cn2nnc(C(=O)NCc3cccs3)c2N)cc1,11,11,0,21,-1,.,
CCc1ccc(NC(=O)[C@H](C)NC(=O)C2CCN(C(=O)[C@@H](N)C(C)C)CC2)cc1,1,-7,0,-7,10,.,
COC(=O)C(C)NC(=O)CNS(=O)(=O)c1ccc(F)cc1 (centres undefined),20,-4,0,-14,18,.,
CCc1ccc(N(CC(=O)N2CCN(Cc3ccccc3)CC2)S(C)(=O)=O)cc1,-5,2,-7,14,-6,.,
COc1cc2c(cc1NC(=O)CN1C(=O)NC3(CCc4ccccc43)C1=O)oc1ccccc12 (centres undefined),6,-4,9,69*,10,13,
COc1ccc(CC(=O)OCC(=O)Nc2cccc(C(C)=O)c2)cc1OC,8,-1,.,10,15,.,
CCOC(=O)CSc1nc2cc(C(=O)NCc3ccco3)ccc2c(=O)n1-c1ccc(F)cc1,1,-1,.,71*,20,13,FLuc counter=83*
Cc1ccc(Nc2nnc(SCC(=O)Nc3ncc(S(=O)(=O)c4ccc([N+](=O)[O-])cc4)s3)s2)cc1,-5,31,1,62*,16,16,
COc1ccc(-n2nc(C(=O)NCC(=O)Nc3cc(OC)c(OC)c(OC)c3)c3ccccc3c2=O)cc1Cl,44,29,15,70*,21,73*,FLuc counter=81*
COc1ccc2c(C(=O)CCl)c[nH]c2c1,27,0,-35,57*,19,53*,FLuc counter=24
